The panel holds about 83,000 compounds, 20% with a hit somewhere; the sample as a whole holds those more often.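 The test compound was applied at a single concentration to cells in 96-well plates for 48 hours, and percent growth was recorded.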 Values without a mark were called inactive. Calls of active or inactive are those of the source. How the source made its calls: active means growth percent below 10; inactive means the rest.

Some test systems named below: SK-MEL-2 melanoma; EKVX NSCLC; SN12C renal; UO-31 renal; TK-10 renal; ACHN renal; CAKI-1 renal; A498 renal; CCRF-CEM leukemia; MOLT-4 leukemia.
Assay in all cases: NCI-60 one-dose screen, 48 h (100 = growth as untreated, 0 = no growth, -100 = all killed)
Details in all cases: 10 µM unless noted

On to `CCOC(=O)N1CCN(S(=O)(=O)c2oc(-c3ccc(Cl)cc3)nc2C#N)CC1`, for which the growth with SK-MEL-2 melanoma was 83.8%; in the assay on EKVX NSCLC, 101%; with SN12C renal, 92.6%; with UO-31 renal, 81.5%; in the assay on TK-10 renal, -27% (active); with ACHN renal, 76.1%. For the same molecule, the growth in the assay with CAKI-1 renal is 101%; with A498 renal it was 126%; in the assay on CCRF-CEM leukemia it was 1.71% (active); in the assay with MOLT-4 leukemia it was 5.33% (active).

Regarding `N=C(N)c1ccc(-c2ccc(-c3ccc(Cl)cc3Cl)s2)cc1F`, the growth in the assay on SK-MEL-2 melanoma is 55.8%; in the assay on EKVX NSCLC, 32.4%; with SN12C renal, -27.9% (active); in the assay on UO-31 renal it was -90.5% (active); with TK-10 renal, 91.5%; in the assay with ACHN renal, -100% (active). The growth was -82.8% (active) in the assay on CAKI-1 renal, 83.7% in the assay with A498 renal, -26.1% (active) in the assay with CCRF-CEM leukemia and -47.2% (active) with MOLT-4 leukemia.

Regarding `O=C(N/N=C/c1ccc([N+](=O)[O-])cc1)c1ccc2nc(-c3ccc(Cl)cc3)[nH]c2c1`, the growth in the assay on SK-MEL-2 melanoma was 66.7%; in the assay with EKVX NSCLC, 49%; with SN12C renal, 19.6%; in the assay with UO-31 renal it was 42.6%; in the assay on TK-10 renal it was 89.8%; with ACHN renal, 32.3%. The growth is 42.7% in the assay on CAKI-1 renal, -0.501% (active) in the assay with A498 renal, 9.87% (active) with CCRF-CEM leukemia and 4.24% (active) in the assay on MOLT-4 leukemia.

As for `CC(C)c1ccc(-n2c(=S)[nH]c3sc4c(c3c2=O)CCC(=O)C4)cc1`, the growth with SK-MEL-2 melanoma is 91.4%; in the assay with EKVX NSCLC, 47%; with SN12C renal it was 50.8%; in the assay with UO-31 renal it was 46.9%; in the assay on TK-10 renal it was 106%; with ACHN renal, 82%. The growth in the assay with CAKI-1 renal is 74.2%; in the assay on A498 renal, 112%; in the assay with CCRF-CEM leukemia it was 18.2%; with MOLT-4 leukemia, 75.7%.

Take `CN1C(=O)N(C)C2C1NC(=S)N2/N=C/C=C/c1ccccc1[N+](=O)[O-]` (stereo not given): the growth is 17% with SK-MEL-2 melanoma; 43.6% in the assay on EKVX NSCLC; 31.4% in the assay on SN12C renal; 44.6% in the assay on UO-31 renal; 42.8% in the assay on TK-10 renal; 30.7% in the assay with ACHN renal. Moreover, the growth with CAKI-1 renal was 23%; with A498 renal, 10.8%; in the assay on CCRF-CEM leukemia, 7.73% (active); in the assay on MOLT-4 leukemia it was 27.8%.

For `Cc1cscc(C)c1=S`, the growth is 11.9% in the assay on SK-MEL-2 melanoma; 110% in the assay on EKVX NSCLC; 87.5% with SN12C renal; 70.5% with UO-31 renal; 92.4% in the assay on TK-10 renal; -5.99% (active) in the assay on ACHN renal. Moreover, the growth is 51.2% with CAKI-1 renal, 128% in the assay with A498 renal, 91.1% in the assay on CCRF-CEM leukemia and 81.2% in the assay on MOLT-4 leukemia.

Take `CCOc1ccc(/C=N\N=C\c2ccc(OCC)cc2)cc1`: the growth in the assay with SK-MEL-2 melanoma is 39.3%; in the assay with EKVX NSCLC, 103%; in the assay with SN12C renal, 80.4%; with UO-31 renal, 79%; in the assay with TK-10 renal, 86.8%; with ACHN renal it was 9.41% (active). Further, the growth is 46.3% in the assay with CAKI-1 renal, 108% in the assay with A498 renal, 118% in the assay on CCRF-CEM leukemia and 81% with MOLT-4 leukemia.

`Cc1ccc(O)c(NC(=O)c2ccc(CNc3ccnc(C(F)(F)F)c3)cc2)c1`: the growth in the assay on SK-MEL-2 melanoma was 79.2%; with EKVX NSCLC it was 60.5%; in the assay on SN12C renal, 46.4%; in the assay on UO-31 renal, 32.6%; in the assay on TK-10 renal, 96.7%; with ACHN renal, 39%. In addition, the growth in the assay on CAKI-1 renal is 41.8%; with A498 renal, 80.7%; in the assay on CCRF-CEM leukemia, 7.6% (active); in the assay with MOLT-4 leukemia, 25.1%.

On to `COC(=O)c1c2c(n3ccc(C)cc13)C(=O)c1ccccc1C2=O`, for which the growth with SK-MEL-2 melanoma was 71.6%; in the assay on EKVX NSCLC, 76.3%; with SN12C renal, 75.9%; in the assay with UO-31 renal, 41%; in the assay on TK-10 renal it was 85.8%; in the assay on ACHN renal it was 56.3%. For the same molecule, the growth in the assay on CAKI-1 renal was 59.2%; in the assay on A498 renal it was 78.3%; with CCRF-CEM leukemia, 46.8%; in the assay on MOLT-4 leukemia it was 51.4%.

In the case of `COc1ccc(C(C)=O)cc1S(N)(=O)=O`, the growth was 87.9% in the assay on SK-MEL-2 melanoma; 106% in the assay with EKVX NSCLC; 101% with SN12C renal; 90.7% in the assay on UO-31 renal; 81.4% in the assay on TK-10 renal; 102% in the assay on ACHN renal. Besides, the growth is 93.8% in the assay on CAKI-1 renal, 101% with A498 renal, 96.8% in the assay on CCRF-CEM leukemia and 86.4% with MOLT-4 leukemia.

In the case of `Cc1cc(F)ccc1S(=O)(=O)Nc1cc(-c2c(O)ccc3ccccc23)c(O)c2ccccc12`, the growth in the assay on SK-MEL-2 melanoma is 5.32% (active); in the assay on EKVX NSCLC it was 19%; with SN12C renal it was 46.6%; in the assay with UO-31 renal, 20.3%; in the assay on TK-10 renal, 72.7%; in the assay on ACHN renal, -7.97% (active). For the same molecule, the growth in the assay on CAKI-1 renal is 51.5%; in the assay on A498 renal it was 57.7%; in the assay with CCRF-CEM leukemia, 21.9%; in the assay with MOLT-4 leukemia it was 17.6%.

Take `CC(C)(CO)N(CCO)CCO`: the growth in the assay with SK-MEL-2 melanoma is 100%; in the assay with EKVX NSCLC, 116%; with SN12C renal, 99.1%; in the assay on UO-31 renal, 87.4%; with TK-10 renal it was 95.5%; with ACHN renal it was 97.1%. Further, the growth with CAKI-1 renal was 100%; in the assay with A498 renal, 111%; with CCRF-CEM leukemia, 92.8%; with MOLT-4 leukemia, 104%.

For the molecule `O=C1Nc2ccccc2C2c3cccn3-c3ccccc3N12` (stereo not given), the growth was 52% in the assay with SK-MEL-2 melanoma; 81.8% in the assay on EKVX NSCLC; 90.3% in the assay with SN12C renal; 70.4% in the assay with UO-31 renal; 73.1% with TK-10 renal; 94.8% in the assay with ACHN renal. For the same molecule, the growth in the assay with CAKI-1 renal is 80.8%; with A498 renal it was 73.9%; in the assay with CCRF-CEM leukemia, 80.9%; in the assay on MOLT-4 leukemia it was 77.5%.

With `CCOC(=O)Nc1nc2ccc(SCC(C)C)cc2s1`, the growth with SK-MEL-2 melanoma was 33.1%; with EKVX NSCLC, 48.7%; in the assay with SN12C renal, 44.4%; in the assay on UO-31 renal, 37.6%; with TK-10 renal, 33%; in the assay on ACHN renal it was 45.6%. Moreover, the growth with CAKI-1 renal is 96.6%; with A498 renal, 21.5%; in the assay with CCRF-CEM leukemia, 21.5%; with MOLT-4 leukemia it was 31.8%.

Take `Cc1ccc(N=Nc2c(N)nn(-c3ccccc3)c2N)cc1`: the growth with SK-MEL-2 melanoma was 41.2%; in the assay with EKVX NSCLC, 29.9%; in the assay on SN12C renal it was 45.4%; in the assay on UO-31 renal, 45.1%; in the assay with TK-10 renal, 43.6%; in the assay on ACHN renal, 47.6%. In addition, the growth is -2.05% (active) with CAKI-1 renal, 49.9% in the assay with A498 renal, 8.89% (active) in the assay on CCRF-CEM leukemia and 23.5% in the assay on MOLT-4 leukemia.

Turning to `CNC(=O)c1c(NC(=O)c2ccc(C(C)(C)C)cc2)sc2c(CN(C)C)c(O)ccc12`, the growth with SK-MEL-2 melanoma is -53% (active); with EKVX NSCLC it was 63.3%; in the assay with SN12C renal it was 4.62% (active); with UO-31 renal it was -78.5% (active); with TK-10 renal, 87.5%; with ACHN renal, -22.3% (active). The growth is -13.1% (active) in the assay on CAKI-1 renal, 53.1% with A498 renal, -7.61% (active) in the assay with CCRF-CEM leukemia and -35.5% (active) with MOLT-4 leukemia.

With `CCCC(O)Cn1ncc(C(=O)OCC)c1NC(=O)NCc1cccc(F)c1` (stereo not given), the growth is 90.7% in the assay on SK-MEL-2 melanoma; 97.8% in the assay on EKVX NSCLC; 99.8% with SN12C renal; 79.3% with UO-31 renal; 87.5% with TK-10 renal; 96.6% in the assay on ACHN renal. The growth in the assay with CAKI-1 renal is 84.6%; in the assay with A498 renal it was 108%; in the assay with CCRF-CEM leukemia, 90.1%; in the assay on MOLT-4 leukemia it was 70.6%.

As to `CC(C)(C)c1cc(C=Nc2cccc(C(F)(F)F)c2)c(O)c(C(C)(C)C)c1`, the growth is 102% in the assay with SK-MEL-2 melanoma; 107% in the assay on EKVX NSCLC; 98.8% in the assay on SN12C renal; 80.7% in the assay with UO-31 renal; 84.8% in the assay on TK-10 renal; 111% in the assay on ACHN renal. Moreover, the growth in the assay on CAKI-1 renal is 90.4%; in the assay on A498 renal, 108%; in the assay with CCRF-CEM leukemia, 62.5%; in the assay with MOLT-4 leukemia, 85.3%.

In the case of `CCN1CCN(CC(=O)Nc2nc3ccc(NCc4ccc(Br)cc4)cc3s2)CC1`, the growth in the assay on SK-MEL-2 melanoma is 55.4%; with EKVX NSCLC, 68.2%; in the assay on SN12C renal it was 63.8%; in the assay on UO-31 renal, 59.5%; in the assay on TK-10 renal, 87%; in the assay with ACHN renal it was 74.6%. Further, the growth was 35.5% in the assay on CAKI-1 renal, 88.8% in the assay with A498 renal, 34.2% with CCRF-CEM leukemia and 31.7% with MOLT-4 leukemia.

Regarding `COc1cccc(/C=C2\COc3ccc(O)cc3C2=O)c1`, the growth is 104% in the assay with SK-MEL-2 melanoma; 98.4% in the assay with EKVX NSCLC; 30.1% in the assay with SN12C renal; 69.1% in the assay on UO-31 renal; 101% with TK-10 renal; 84.7% in the assay on ACHN renal. Also, the growth with CAKI-1 renal is 80.4%; in the assay with A498 renal, 104%; in the assay with CCRF-CEM leukemia, -0.603% (active); with MOLT-4 leukemia, 40.2%.

Consider `CCN(CC)CCNC(=O)c1ccc(-c2nc3ccc4[nH]ncc4c3c3c2CCCC3)cc1`, for which the growth is 60.5% with SK-MEL-2 melanoma; 51% in the assay with EKVX NSCLC; 70.9% in the assay with SN12C renal; 40.3% in the assay with UO-31 renal; 47.7% in the assay on TK-10 renal; 24.7% in the assay on ACHN renal. For the same molecule, the growth is 9.09% (active) in the assay with CAKI-1 renal, 16.9% with A498 renal, 47% in the assay on CCRF-CEM leukemia and 50% in the assay with MOLT-4 leukemia.

As to `CN1CCN(CCOc2ccc(-c3cnc4c(-c5ccc(C(F)(F)F)cc5)cnn4c3)cc2)CC1`, the growth with SK-MEL-2 melanoma is 63.3%; in the assay with EKVX NSCLC, 60.1%; in the assay on SN12C renal, 53.7%; in the assay on UO-31 renal, 38.1%; in the assay on TK-10 renal, 67.4%; in the assay with ACHN renal, 58.8%. Further, the growth is 31% with CAKI-1 renal, 69.5% in the assay on A498 renal, -13.7% (active) in the assay with CCRF-CEM leukemia and -51.3% (active) in the assay on MOLT-4 leukemia.

In the case of `C=CCn1c(SCC(=O)Nc2ccc(C(=O)/C=C/c3cc(OC)c(OC)c(OC)c3)cc2)nnc1-c1cc(-c2ccc(OC)cc2)nc2ccccc12`, the growth with SK-MEL-2 melanoma is 102%; in the assay on EKVX NSCLC, 100%; with SN12C renal, 90.3%; in the assay with UO-31 renal it was 76.3%; with TK-10 renal it was 121%; in the assay on ACHN renal it was 89.2%. The growth with CAKI-1 renal is 81.5%; in the assay on A498 renal, 89%; with CCRF-CEM leukemia, 66.6%; in the assay with MOLT-4 leukemia, 66.4%.

These data come from PubChem BioAssay (NCI).
